Source: PubChem BioAssay (National Center for Advancing Translational Sciences (NCATS))
Only some compounds are listed: those with a hit (about 8% of all), similar ones and a draw of the others.
MARV entry inh – Marburg virus entry inhibition; Potency, µM (highest dose often 37.8 µM), actives largely listed as inhibitors; actives 1.8% (n = 300,000); AID 540276; Marburg virus pseudotyped entry inhibition, cell reporter; calls by dose curve; tested in HEK293 cells
Lassa entry inh – blocks Lassa virus binding to or entry into cells; Lassa virus pseudotype entry inhibition, cell reporter; Potency, µM (doses to about 37.9 µM), hits mostly inhibitors; actives 1.2% (n = 300,000); AID 540256; calls by dose curve; tested in HEK293 cells; also: nearly all actives have a fitted effect of over 50% in size
HCMV antiviral – blocks human cytomegalovirus replication; HFF cells, HCMV-luciferase reporter, 72 h; stronger effect = lower value; activity change, negative = inhibition, % at 57.5 µM; actives 4.5% (n = 410,000); AID 1259415; in the data active = activity change below about -60%; inconclusive = no clear call, values can overlap the other calls; inactive = above about -39%
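HFF cells seeded 16 h at 37C, treated with compounds, infected with luciferase-reporter HCMV at MOI 1 PFU/cell; luciferase read at 72 h post infection, normalized to buffer-only and Salinomycin controls.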
FMDV inh – antivirals against foot and mouth disease virus | FMDV antiviral cell-based qHTS | actives 1.2% (n = 410,000) | Potency, µM (doses to about 57.9 µM), most hits filed as inhibitors; calls by dose curve; tested in HEK293T cells; also: read-out not given here; nearly all actives have a fitted effect of over 45% in size
SARS PLP yeast – blocks SARS-CoV papain-like protease in a yeast assay; S. cerevisiae expressing SARS-CoV PLpro, growth rescue; AID 485353; actives 0.19% (n = 330,000); Potency, µM (doses to about 32.9 µM), most hits filed as activators; calls by dose curve; also: nearly all actives have a fitted effect of over 55% in size
HCV inh – inhibitors of hepatitis C virus infection. Huh7.5.1 HCVcc-Cre infection, luciferase reporter, 44 h. Potency, µM (titrated, usually from 41.8 µM), usual class: inhibitors. actives 3.4% (n = 340,000). AID 651820; active = well fitted inhibition curve with a large enough effect; inconclusive = small, poorly fitted or top-dose-only effect, or another doubt; inactive = no such curve, though single readings can be large or run the other way
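Infectious HCV cell culture screen: compound-treated cells (1,000/well, pre-plated 4 h) are infected with HCVcc-Cre at roughly 0.5 moi and grown 44 h. Infection is quantified by luciferase signal after 15 min substrate incubation at room temperature.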
Large screens that a line does not name were inactive.

Cc1ccccc1C(=O)N1CCc2c(cnc(C)c2CNC(=O)CN2CCCCC2)C1	none (no result: MARV entry inh, Lassa entry inh, HCMV antiviral, SARS PLP yeast, HCV inh)
O=C(NCc1ccccc1)C(=O)Nc1cccc(C(=O)O)c1	FMDV inh 11µM (no result: MARV entry inh, Lassa entry inh)
O=C1OC(N2C(=O)CC[C@H]2C(=O)Nc2ccc3c(c2)OCO3)c2ccccc21 (stereo not given in full)	HCV inh 0.89µM (no result: MARV entry inh, Lassa entry inh)
COc1cc(C(Nc2ccccn2)c2ccc3ccc(C)nc3c2O)cc(OC)c1O (stereo not given)	MARV entry inh inconclusive, Lassa entry inh inconclusive, FMDV inh 35µM (no result: HCMV antiviral)
CN(c1cccc(NC(=O)c2ccc(Cl)c(S(=O)(=O)Nc3ccccc3)c2)c1)S(C)(=O)=O	MARV entry inh 3.7µM, HCV inh 10µM
COc1ccc2nc(N/C(N)=N/C(=S)Nc3ccc(C)c(C)c3)nc(C)c2c1	SARS PLP yeast inconclusive, HCV inh 4µM (no result: HCMV antiviral, FMDV inh)
Cc1cc(C(=O)Nc2ccccc2)c(C)o1	none
CS(=O)(=O)N(CC(=O)N1CCCC1)c1ccc(Cl)cc1Cl	HCV inh 2.82µM
O=C1CCCc2ccc3ccccc3c21	none (no result: SARS PLP yeast)
COc1ccccc1C1c2ccc3ccccc3c2Oc2ncn(CCN(C)C)c(=N)c21 (stereo not given)	MARV entry inh 2.8µM, Lassa entry inh inconclusive, HCMV antiviral -101, HCV inh 13µM
COc1cc(OC)cc(C(=O)Nc2cc(-c3nc4cccnc4s3)ccc2C)c1	none (no result: MARV entry inh, SARS PLP yeast, HCV inh)
CCOC(=O)c1[nH]c(C)c(CCC(=O)N2CCN(c3cc(Cl)ccc3C)CC2)c1C	FMDV inh inconclusive (no result: MARV entry inh, SARS PLP yeast, HCV inh)
COc1ccc(Cn2c(-c3ccc(C)cc3)c[n+]3ccccc23)cc1	MARV entry inh inconclusive, Lassa entry inh 6.3µM, HCMV antiviral -97, FMDV inh inconclusive, HCV inh inconclusive
CCc1ccc(NS(=O)(=O)c2ccc3oc(=O)ccc3c2)cc1	MARV entry inh inconclusive, HCMV antiviral -66
Cc1ccc(CCNc2nc3c(S(=O)(=O)c4ccccc4)nnn3c3ccsc23)cc1	none (no result: MARV entry inh, SARS PLP yeast, HCV inh)
COc1ccc(/C=C2/SC(=S)N(CCCC(=O)Nc3cccc(O)c3)C2=O)cc1	MARV entry inh 7.9µM, Lassa entry inh inconclusive, HCMV antiviral -97, HCV inh inconclusive
CCCCOc1cccc(NC(=O)c2cccc(C(=O)Nc3cccc(OCCCC)c3)c2)c1	none (no result: MARV entry inh, SARS PLP yeast, HCV inh)
COc1ccc(CCC(=O)NCc2nc3cccnc3n2Cc2ccccc2)cc1	HCMV antiviral inconclusive (no result: MARV entry inh, SARS PLP yeast, HCV inh)
C=CC[n+]1c(-c2ccc(OC)c(OC)c2)csc1NNC(=O)Nc1ccccc1	MARV entry inh inconclusive, Lassa entry inh 10µM, HCMV antiviral inconclusive, HCV inh 4µM (no result: FMDV inh)
COc1cc2c(cc1OC)C(COc1ccc(F)cc1)N(C(=O)c1ccc(S(=O)(=O)N3CCCC3)cc1)CC2 (stereo not given)	none (no result: MARV entry inh, SARS PLP yeast, HCV inh)
COc1ccc(NC(=O)CCCc2nnc3n(C(C)C)c(=O)c4sccc4n23)cc1Cl	HCMV antiviral inconclusive (no result: MARV entry inh, SARS PLP yeast, HCV inh)
O=C(NC1CCCCC1)N1CCN(Cc2ccco2)CC1	HCMV antiviral -63
COc1cccc(N/C(SCc2ccccc2C)=C(/C#N)C(=O)NCc2cccs2)c1	MARV entry inh inconclusive, Lassa entry inh inconclusive, HCMV antiviral -80
CCOc1ccc(C(=O)Nc2ccccc2N2CCCC2)cc1	HCMV antiviral -76, HCV inh inconclusive
CCOc1ccc(N(C)S(=O)(=O)c2ccc(C)c(C(=O)OCC(=O)c3c[nH]c4ccccc34)c2)cc1	MARV entry inh 1.4µM, HCMV antiviral inconclusive
S=C(NCCNC(=S)Nc1ccccc1Cl)Nc1ccccc1Cl	MARV entry inh inconclusive, Lassa entry inh inconclusive, HCMV antiviral inconclusive, HCV inh inconclusive
Cc1ccc(NC(=O)C2CCN(c3nc(-c4ccc(C(C)C)cc4)no3)CC2)c(Cl)c1	Lassa entry inh inconclusive, HCMV antiviral -69, FMDV inh inconclusive (no result: MARV entry inh, SARS PLP yeast, HCV inh)
Cc1cc(C)c(/C([O-])=C(/C(=S)Nc2ccc(SC(F)F)cc2)[n+]2ccccc2)cc1C	MARV entry inh inconclusive, HCMV antiviral inconclusive, HCV inh inconclusive
COc1cccc(CNC(=O)c2ccc3c(c2)nc2n3CCOC2)c1OC	none (no result: MARV entry inh, SARS PLP yeast, HCV inh)
O=C(O)CCCN1C(=O)/C(=C/c2ccncc2)SC1=S	MARV entry inh inconclusive, Lassa entry inh inconclusive, HCMV antiviral -61, HCV inh inconclusive
COc1ccc(OC)c(NC(=O)CSc2n[nH]c(-c3ccccc3Cl)n2)c1	none (no result: MARV entry inh, SARS PLP yeast, HCV inh)
CN1C(=O)C(=Cc2cccnc2)C(=O)N(C)C1=O	none
